# Data published in PubChem BioAssay (Tox21).
# Values joined by “and” are separate entries in the source; they are usually repeats but may differ in a detail not shown here. Identical values can stand only once. Records with an inconclusive call do not appear. Entries that show only a call come without a potency. Unmarked numbers belong to inactive results. Active and inactive are the calls of the source. Calls come from the whole dose curve; as a rule, active = well fitted curve in the direction sought with a large enough effect in the repeat runs; inconclusive = weak or mixed curves; inactive = no such curve, though single readings can be large; an effect the other way counts as inactive or inconclusive.
# Tested on: not listed separately
# Assay: qHTS assay to identify aromatase inhibitors - cell viability counter screen (AID 743084);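 note: cells stimulated with testosterone during compound exposure; nearly all actives have a fitted effect of over 55% in size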
# Details: MCF-7 aro ERE viability, CellTiter-Fluor, 24 h; series mostly up to 70.3 µM; activity change, negative = cytotoxicity: at the top concentration
# Potency is the fitted concentration of half-maximal effect.
SMILES,"activity change, negative = cytotoxicity [%]",Potency
COCC(C)O (centres undefined),19,–
O=S(=O)(O)CCS,–,inactive
O=C1O[C@H](CO)[C@@H](O)[C@H](O)[C@H]1O,–,inactive
OC1CCCC1,–,inactive
CCCCCCCCCCCCOCC1CO1 (centres undefined),–,inactive
O=[N+]([O-])C(CO)(CO)CO,–,inactive
C=C(C)C(=O)OCCCCCCCCCCCC,–,inactive
CCCCCCCCC,–,inactive
OC[C@@H](O)[C@@H](O)[C@H](O)[C@@H](O)CO,–,inactive
NCCc1ccc(O)c(O)c1,–,27.4 µM (active)
c1ccc2ccccc2c1,–,inactive
C=C(C)C(=O)OCCC[Si](OC)(OC)OC,–,inactive
NCc1cccc(CN)c1,–,inactive
CC1CC(OC(=O)c2ccccc2O)CC(C)(C)C1 (centres undefined),–,inactive
CC1(C)CC(N=C=O)CC(C)(CN=C=O)C1 (centres undefined),–,inactive
CCOC(=O)/C=C\C(=O)OCC,–,inactive
CC[Si](OC(C)=O)(OC(C)=O)OC(C)=O,–,inactive
CCCCOCCO,–,inactive
CCOC(=O)[C@H](CCc1ccccc1)N[C@@H](C)C(=O)N1Cc2ccccc2C[C@H]1C(=O)O,22.6,–

SMILES,"activity change, negative = cytotoxicity [%]",Potency
Clc1ccc(Cl)c(Cl)c1Cl,–,inactive
COC(=O)c1ccc(C(=O)OC)cc1,–,inactive
Nc1c(S(=O)(=O)O)cc(Br)c2c1C(=O)c1ccccc1C2=O,–,34.4 µM (active)
NS(=O)(=O)c1cc2c(cc1Cl)NC=NS2(=O)=O,–,inactive
CCCCCCOC(C)=O,–,inactive
OCC1CCCO1 (centres undefined),–,inactive
CCOC(=O)C1OC1c1ccccc1 (centres undefined),–,inactive
CC(C)(N=C=O)c1cccc(C(C)(C)N=C=O)c1,–,inactive
CCCCOCCOCCOC(=O)CCCCC(=O)OCCOCCOCCCC,–,inactive
CS(=O)(=O)c1ccc([C@@H](O)[C@@H](CO)NC(=O)C(Cl)Cl)cc1,–,inactive
CCC(C)C=O (centres undefined),–,inactive
COCC(=O)O,–,inactive
CC(C)(CO)COC(=O)C(C)(C)CO,–,inactive
C=C(C)C(=O)OCC(CC)(COC(=O)C(=C)C)COC(=O)C(=C)C,–,inactive
Clc1cc(Cl)c(Cl)cc1Cl,–,inactive
CCCCCCC(C)(C)S,–,inactive
CC1Cc2ccccc2N1NC(=O)c1ccc(Cl)c(S(N)(=O)=O)c1 (centres undefined),–,inactive
CN(C)c1cccc(O)c1,–,inactive
O=C(Cl)c1c(Cl)c(Cl)c(C(=O)Cl)c(Cl)c1Cl,–,inactive

# Target: Aryl hydrocarbon receptor (Homo sapiens) (UniProt P35869)
# Assay: qHTS assay to identify small molecule that activate the aryl hydrocarbon receptor (AhR) signaling pathway (AID 743085); note: nearly all actives have a fitted effect of over 15% in size;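 for activation: HG2L7.5c1 human HepG2 liver cells with stably integrated DRE-driven firefly reporter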
# Details: HepG2 AhR-luc (HG2L7.5c1), luciferase, 24 h; series mostly up to 70.3 µM; activation: at the top concentration
# Summary of the method: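 Luminescence (ONE-Glo) from a dioxin-responsive-element luciferase reporter in HG2L7.5c1 HepG2 cells after 24 hr compound exposure at 37C; viability measured by CellTiter-Fluor fluorescence beforehand.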
# Sequence of Aryl hydrocarbon receptor (Homo sapiens) (P35869 whole entry, looked up): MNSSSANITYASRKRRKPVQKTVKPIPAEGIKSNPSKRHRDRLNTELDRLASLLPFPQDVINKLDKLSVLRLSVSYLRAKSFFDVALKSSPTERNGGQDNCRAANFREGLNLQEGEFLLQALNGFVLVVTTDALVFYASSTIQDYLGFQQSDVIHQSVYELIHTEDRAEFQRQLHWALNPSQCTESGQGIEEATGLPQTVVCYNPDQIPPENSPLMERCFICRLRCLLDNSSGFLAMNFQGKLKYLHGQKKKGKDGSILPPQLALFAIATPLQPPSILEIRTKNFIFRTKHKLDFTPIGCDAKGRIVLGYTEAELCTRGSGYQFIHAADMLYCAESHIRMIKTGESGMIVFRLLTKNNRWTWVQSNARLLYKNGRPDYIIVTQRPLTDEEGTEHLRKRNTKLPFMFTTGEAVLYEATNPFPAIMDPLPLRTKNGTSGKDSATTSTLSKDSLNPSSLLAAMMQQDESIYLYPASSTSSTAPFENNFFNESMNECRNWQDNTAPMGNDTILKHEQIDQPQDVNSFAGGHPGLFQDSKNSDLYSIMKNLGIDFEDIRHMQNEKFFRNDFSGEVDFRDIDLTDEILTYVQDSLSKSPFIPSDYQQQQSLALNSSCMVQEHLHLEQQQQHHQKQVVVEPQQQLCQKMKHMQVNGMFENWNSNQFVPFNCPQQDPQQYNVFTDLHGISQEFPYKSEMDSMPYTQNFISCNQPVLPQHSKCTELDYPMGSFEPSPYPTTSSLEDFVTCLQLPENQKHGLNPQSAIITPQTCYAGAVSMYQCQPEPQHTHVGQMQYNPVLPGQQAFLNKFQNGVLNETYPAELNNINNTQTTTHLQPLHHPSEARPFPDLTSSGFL
SMILES,activation,Potency
COCC(C)O (centres undefined),0.226%,–
O=S(=O)(O)CCS,–,inactive
O=C1O[C@H](CO)[C@@H](O)[C@H](O)[C@H]1O,–,inactive
OC1CCCC1,–,inactive
CCCCCCCCCCCCOCC1CO1 (centres undefined),–,inactive
O=[N+]([O-])C(CO)(CO)CO,–,inactive
C=C(C)C(=O)OCCCCCCCCCCCC,–,inactive
CCCCCCCCC,5.39% [at 95 µM],–
OC[C@@H](O)[C@@H](O)[C@H](O)[C@@H](O)CO,–,inactive
NCCc1ccc(O)c(O)c1,1.67%,–
c1ccc2ccccc2c1,–,inactive
C=C(C)C(=O)OCCC[Si](OC)(OC)OC,–,inactive
NCc1cccc(CN)c1,1.91%,–
CC1CC(OC(=O)c2ccccc2O)CC(C)(C)C1 (centres undefined),–,inactive
CC1(C)CC(N=C=O)CC(C)(CN=C=O)C1 (centres undefined),–,inactive
CCOC(=O)/C=C\C(=O)OCC,–,inactive
CC[Si](OC(C)=O)(OC(C)=O)OC(C)=O,-0.756%,–
CCCCOCCO,-0.473%,–
CCOC(=O)[C@H](CCc1ccccc1)N[C@@H](C)C(=O)N1Cc2ccccc2C[C@H]1C(=O)O,–,6.16 µM (active)

SMILES,activation,Potency
Clc1ccc(Cl)c(Cl)c1Cl,-1.13%,–
COC(=O)c1ccc(C(=O)OC)cc1,–,inactive
Nc1c(S(=O)(=O)O)cc(Br)c2c1C(=O)c1ccccc1C2=O,–,31.3 µM (active) and 30.6 µM (active)
NS(=O)(=O)c1cc2c(cc1Cl)NC=NS2(=O)=O,–,inactive
CCCCCCOC(C)=O,–,inactive
OCC1CCCO1 (centres undefined),–,inactive
CCOC(=O)C1OC1c1ccccc1 (centres undefined),–,inactive
CC(C)(N=C=O)c1cccc(C(C)(C)N=C=O)c1,–,inactive
CCCCOCCOCCOC(=O)CCCCC(=O)OCCOCCOCCCC,–,inactive
CS(=O)(=O)c1ccc([C@@H](O)[C@@H](CO)NC(=O)C(Cl)Cl)cc1,–,inactive
CCC(C)C=O (centres undefined),–,inactive
COCC(=O)O,–,inactive
CC(C)(CO)COC(=O)C(C)(C)CO,–,inactive
C=C(C)C(=O)OCC(CC)(COC(=O)C(=C)C)COC(=O)C(=C)C,–,inactive
Clc1cc(Cl)c(Cl)cc1Cl,-0.583%,–
CCCCCCC(C)(C)S,-0.809% [at 95 µM],–
CC1Cc2ccccc2N1NC(=O)c1ccc(Cl)c(S(N)(=O)=O)c1 (centres undefined),–,inactive
CN(C)c1cccc(O)c1,–,15.6 µM (active) and 30.6 µM (active)
O=C(Cl)c1c(Cl)c(Cl)c(C(=O)Cl)c(Cl)c1Cl,–,inactive

# Tested on: not listed separately
# Assay: qHTS assay to identify small molecule that activate the aryl hydrocarbon receptor (AhR) signaling pathway - cell viability counter screen (AID 743086); note: nearly all actives have a fitted effect of over 45% in size;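 for viability change, negative = cytotoxic: HepG2 liver cells carrying the AhR DRE luciferase reporter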
# Details: HepG2-AhR-luc viability, CellTiter-Fluor, 24 h; series mostly up to 70.3 µM; viability change, negative = cytotoxic: at the top concentration
# Summary of the method: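 HepG2-AhR-luc (HG2L7.5c1) cells, 4000/well, were preincubated 5 h at 37C, exposed to compound in qHTS format for 24 hr at 37C, then given CellTiter-Fluor for 30 min; viability was read as fluorescence in the reporter wells.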
row,SMILES,Potency
1,COCC(C)O (centres undefined),inactive
2,O=S(=O)(O)CCS,inactive
3,O=C1O[C@H](CO)[C@@H](O)[C@H](O)[C@H]1O,inactive
4,OC1CCCC1,inactive
5,CCCCCCCCCCCCOCC1CO1 (centres undefined),inactive
6,O=[N+]([O-])C(CO)(CO)CO,inactive
7,C=C(C)C(=O)OCCCCCCCCCCCC,inactive
8,CCCCCCCCC,inactive
9,OC[C@@H](O)[C@@H](O)[C@H](O)[C@@H](O)CO,inactive
10,NCCc1ccc(O)c(O)c1,inactive
11,c1ccc2ccccc2c1,inactive
12,C=C(C)C(=O)OCCC[Si](OC)(OC)OC,inactive
13,NCc1cccc(CN)c1,inactive
14,CC1CC(OC(=O)c2ccccc2O)CC(C)(C)C1 (centres undefined),inactive
15,CC1(C)CC(N=C=O)CC(C)(CN=C=O)C1 (centres undefined),inactive
16,CCOC(=O)/C=C\C(=O)OCC,inactive
17,CC[Si](OC(C)=O)(OC(C)=O)OC(C)=O,inactive
18,CCCCOCCO,inactive
19,CCOC(=O)[C@H](CCc1ccccc1)N[C@@H](C)C(=O)N1Cc2ccccc2C[C@H]1C(=O)O,inactive

row,SMILES,Potency
1,Clc1ccc(Cl)c(Cl)c1Cl,inactive
2,COC(=O)c1ccc(C(=O)OC)cc1,inactive
3,Nc1c(S(=O)(=O)O)cc(Br)c2c1C(=O)c1ccccc1C2=O,24.3 µM (active)
4,NS(=O)(=O)c1cc2c(cc1Cl)NC=NS2(=O)=O,inactive
5,CCCCCCOC(C)=O,inactive
6,OCC1CCCO1 (centres undefined),inactive
7,CCOC(=O)C1OC1c1ccccc1 (centres undefined),inactive
8,CC(C)(N=C=O)c1cccc(C(C)(C)N=C=O)c1,inactive
9,CCCCOCCOCCOC(=O)CCCCC(=O)OCCOCCOCCCC,inactive
10,CS(=O)(=O)c1ccc([C@@H](O)[C@@H](CO)NC(=O)C(Cl)Cl)cc1,inactive
11,CCC(C)C=O (centres undefined),inactive
12,COCC(=O)O,inactive
13,CC(C)(CO)COC(=O)C(C)(C)CO,inactive
14,C=C(C)C(=O)OCC(CC)(COC(=O)C(=C)C)COC(=O)C(=C)C,inactive
15,Clc1cc(Cl)c(Cl)cc1Cl,inactive
16,CCCCCCC(C)(C)S,inactive
17,CC1Cc2ccccc2N1NC(=O)c1ccc(Cl)c(S(N)(=O)=O)c1 (centres undefined),inactive
18,CN(C)c1cccc(O)c1,inactive
19,O=C(Cl)c1c(Cl)c(Cl)c(C(=O)Cl)c(Cl)c1Cl,inactive
